Measurements: PubChem BioAssay (NCATS)
Where “and” joins values, the source holds several entries; their conditions need not be identical. Equal values may be shown once. Inconclusive results are not listed. Values without a mark were called inactive. Calls of active or inactive are those of the source. Calls follow the shape of the dose curve; as a rule, active = well fitted curve in the direction sought with a large enough effect; inconclusive = small, poorly fitted or top-dose-only effect, or another doubt; inactive = no such curve, though single readings can be large; an effect the other way counts as inactive or inconclusive.

Experiments:
[1] = Viability qHTS for spleen associated tyrosine kinase inhibitor (SYKi) naive MV4-11 cells (AID 1963823); also: nearly all actives have a fitted effect of over 40% in size
Procedure, shortened: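 Compounds were dispensed acoustically onto plates, MV4-11 cells (SYKi-naive) added at 500 per well, and plates incubated 72 hr at 37 C. CellTiter-Glo was added and luminescence measured after 10 min.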

[2] = Viability qHTS for spleen associated tyrosine kinase inhibitor (SYKi) drug resistant MV4-11 cells (AID 1963824); also: nearly all actives have a fitted effect of over 35% in size
Procedure, shortened: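 SYK inhibitor-resistant MV4-11 AML cells, 500 per well, added to predispensed compounds and incubated 72 hr at 37 C, 5% CO2. Viability measured by CellTiter-Glo luminescence after 10 min at room temperature.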

[3] = Cellular viability qHTS for adrenocortical cancer (ACC) cell line SW-13 (AID 1963989); settings: SW-13 ACC cells viability, CellTiter-Glo, 48 h; activity (max response): stronger effect = lower value; also: nearly all actives have a fitted effect of over 65% in size;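 as to activity (max response): cells grown in serum-free medium with ITS supplement; % is scaled to controls: 0 for no effect and ±100 for the full control effect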
Procedure, shortened: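 Luminescent ATP read-out (CellTiter-Glo, 20 min at room temperature) measured metabolically competent SW-13 cells after 48 h compound treatment. Final concentrations spanned up to 46 uM; bortezomib served as positive control.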

[4] = Cellular viability qHTS for adrenocortical cancer (ACC) cell line NCI-H295R (AID 1963990); also: nearly all actives have a fitted effect of over 60% in size;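 as to activity change, negative = viability loss: 0% = DMSO only wells and -100% = full killing with cytotoxic reference compound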
Procedure, shortened: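 IC50 and maximal efficacy derive from four-parameter logistic modelling of titration curves, with reads scaled between DMSO-only wells (0%) and doxorubicin hydrochloride (100% inhibition). Compounds spanned up to 46 uM over 48 h.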
Potency is read from the fitted curve at half-maximal effect.

| SMILES | Potency [1] | Potency [2] | activity (max response) [3] | Potency [4] | Potency [3] | viability (% of control) [1] | viability, % of control [2] | activity change, negative = viability loss [4] |
| --- | --- | --- | --- | --- | --- | --- | --- | --- |
| Cc1cccn2c(=O)c(-c3nnn[nH]3)cnc12 | inactive | inactive | -1.53% | inactive |  |  |  |  |
| O=C1CC(c2c[nH]c3ccc(F)cc23)C(=O)N1 (stereo unspecified) | inactive | inactive | -18.5% | inactive |  |  |  |  |
| CS(=O)(=O)N1CCC(NC(=O)c2[nH]ncc2NC(=O)c2c(Cl)cccc2Cl)CC1 | 0.934 µM (active) | 0.291 µM (active) |  | 11.2 µM (active) | 3.98 µM (active) |  |  |  |
| C[C@@H](Oc1cc(C(=O)Nc2ccc(C(=O)N3CCN(C)CC3)cc2)nnc1N)c1c(Cl)ccc(F)c1Cl | 1.66 µM (active) | 2.63 µM (active) |  | 2.82 µM (active) | 17.8 µM (active) |  |  |  |
| c1ccc(-c2ccc(CNc3nc(-c4ccccn4)nnc3-c3ccccc3)cc2)cc1 | 0.92 µM (active) | 1.03 µM (active) |  | 17.8 µM (active) | 11.2 µM (active) |  |  |  |
| Fc1ccc(-c2csc3ncnc(NCc4ccc5c(c4)OCO5)c23)cc1 | 1.66 µM (active) | 1.66 µM (active) |  | 25.1 µM (active) | 15.8 µM (active) |  |  |  |
| Nc1c2c(nc3c1CCC3)CCCC2 | inactive | inactive | -9.88% | inactive |  |  |  |  |
| Nc1ncnc(Nc2ccc(OCc3ccccc3)c(Cl)c2)c1/C=N/OCCN1CCOCC1 | 8.33 µM (active) | 7.42 µM (active) |  | 15.8 µM (active) | 17.8 µM (active) |  |  |  |
| CC(=O)O[C@]1(C(C)=O)CC[C@H]2[C@@H]3C[C@H](C)C4=CC(=O)CC[C@]4(C)[C@H]3CC[C@@]21C | 8.41 µM (active) and 13.2 µM (active) | 9.44 µM (active) and 13.2 µM (active) | -20.8% | inactive |  |  |  |  |
| CC(C(=O)O)c1ccc2c(c1)Cc1cccnc1O2 (stereo unspecified) | inactive | inactive | -0.725% | inactive |  |  |  |  |
| Cc1ccc(S(=O)(=O)NC(=O)NN2CCCCCC2)cc1 | inactive | inactive | -2.59% | inactive |  |  |  |  |
| CCCCCCCCCCCCCCCC[N+](C)(C)CC | 0.299 µM (active) | 0.668 µM (active) |  | 7.31 µM (active) | 5.17 µM (active) |  |  |  |
| CCCCNc1ncc2c(-c3ccc(CN4CCN(C)CC4)cc3)cn(C3CCC(O)CC3)c2n1 (stereo unspecified) | 0.0105 µM (active) | 11.6 nM (active) and 20.9 nM (active) |  | 6.31 µM (active) | 11.2 µM (active) |  |  |  |
| C[C@H]1C[C@H]2[C@@H]3CCC4=CC(=O)C=C[C@]4(C)[C@H]3C(=O)C[C@]2(C)[C@@]1(O)C(=O)CO | inactive | inactive | -6.73% | inactive |  |  |  |  |
| CN1C(=O)N[C@H](Cc2c[nH]c3c(Cl)cccc23)C1=O | inactive | inactive | -3.83% | inactive |  |  |  |  |
| c1ccc2[nH]ccc2c1 | inactive | inactive | 10.5% | inactive |  |  |  |  |
| C=CCn1c(=O)n([C@@H]2O[C@H](CO)[C@@H](O)[C@H]2O)c2nc(N)[nH]c(=O)c21 | inactive | inactive | 10.8% | inactive |  |  |  |  |
| C=CC(=O)N1CC[C@@H](Oc2nc(Nc3ccc(N4CCC(N5CCN(C)CC5)CC4)cc3)c(C(N)=O)nc2CC)C1 | 0.0323 µM (active) | 0.091 µM (active) |  | 7.15 µM (active) | 1.43 µM (active) |  |  |  |
| C=CC(=O)N1CCC[C@H](n2c(=O)n(-c3ccc(Oc4ccccc4)cc3)c3c(N)ncnc32)C1 | 1.05 µM (active) | 1.66 µM (active) |  | 8.91 µM (active) | 3.98 µM (active) |  |  |  |
| Cc1cnc(NC(=O)c2cc(Oc3cnc(C(=O)N(C)C)nc3)c3cc(C)oc3c2)cn1 | inactive | inactive | -13.9% | inactive |  |  |  |  |
| NS(=O)(=O)c1cc2c(cc1C(F)(F)F)NCNS2(=O)=O | inactive | inactive | -4.83% | inactive |  |  |  |  |
| CC[C@@](C)(Nc1ccnc(-c2c[nH]c3ncccc23)n1)C(=O)NCC(F)(F)F | 14.6 µM (active) | 16.4 µM (active) | 0.931% | inactive |  |  |  |  |
| COc1cc(N2CCN(C)CC2)ccc1Nc1nccc(-c2cn(C)c3cnccc23)n1 | 116 nM (active) and 209 nM (active) | 517 nM (active) and 590 nM (active) | -3.47% | 25.1 µM (active) |  |  |  |  |
| CN(Cc1ccc(/C=C/C(=O)NO)cc1)CC12CC3CC(CC(C3)C1)C2 | 0.296 µM (active) | 0.235 µM (active) |  | 0.447 µM (active) | 2.24 µM (active) |  |  |  |
| CN(N=O)C(=O)N[C@@H]1[C@@H](O)[C@H](O)[C@@H](CO)O[C@@H]1O | inactive | inactive | 0.228% and 12.5% | inactive |  |  |  |  |
| Nc1ccc(S(=O)(=O)Nc2ccccn2)cc1 | inactive | inactive | 6.67% | inactive |  |  |  |  |
| CC(=O)N[C@H]1CSSC[C@@H](C(N)=O)NC(=O)[C@H](C(C)C)NC(=O)[C@H](C)NC(=O)[C@H](Cc2cnc[nH]2)NC1=O | inactive | inactive | -0.986% | inactive |  |  |  |  |

| SMILES | Potency [1] | Potency [2] | activity (max response) [3] | Potency [4] | Potency [3] | viability (% of control) [1] | viability, % of control [2] | activity change, negative = viability loss [4] |
| --- | --- | --- | --- | --- | --- | --- | --- | --- |
| O=C(CCCCCCC(=O)N/N=C/c1ccc(N(c2ccccc2)c2ccccc2)cc1)NO | 4.17 µM (active) | 4.17 µM (active) |  | 0.631 µM (active) | 28.2 µM (active) |  |  |  |
| CCOC(=O)CCNc1cc(N2CCc3ccccc3CC2)nc(-c2ccccn2)n1 | 4.68 µM (active) | 5.25 µM (active) |  | 8.91 µM (active) | 1.26 µM (active) |  |  |  |
| CC(=O)N1CCC[C@H]1C(=O)N[C@@H](Cc1cnc[nH]1)C(=O)N[C@@H](CO)C(=O)N[C@@H](CS)C(=O)N[C@@H](CC(N)=O)C(N)=O | inactive | inactive | -17.6% | inactive |  |  |  |  |
| CNCc1ccccc1 | inactive | inactive | 8.2% | inactive |  |  |  |  |
| CC(=O)OC[C@H]1O[C@@](COC(C)=O)(O[C@H]2O[C@H](COC(C)=O)[C@@H](OC(C)=O)[C@H](OC(C)=O)[C@H]2OC(C)=O)[C@@H](OC(C)=O)[C@@H]1OC(C)=O | inactive | inactive | 1.89% | inactive |  |  |  |  |
| O=C1OC(COc2ccccc2[N+](=O)[O-])CC1Cc1ccccc1 (stereo unspecified) | inactive | 13.2 µM (active) | -13.4% | inactive |  |  |  |  |
| CC(=O)N(c1onc(C)c1C)S(=O)(=O)c1ccc(N)cc1 | inactive | inactive | 0.743% | inactive |  |  |  |  |
| NC(CC1c2ccccc2Oc2ccccc21)(C(=O)O)C1CC1C(=O)O (stereo unspecified) | inactive | inactive | 1.03% | inactive |  |  |  |  |
| CCOC(=O)C(=O)c1csc(NC=O)n1 | inactive | inactive | 8.44% | inactive |  |  |  |  |
| CC(Cc1ccccc1)(NC(=O)CN)c1ccccc1 (stereo unspecified) | inactive | inactive | 8.44% | inactive |  |  |  |  |
| NC12CC3CC(CC(C3)C1)C2 | inactive | inactive | 13.7% and -1.26% | inactive |  |  |  |  |
| COC(=O)/C=C/C(=O)N(O)CCCCNCc1ccc(COC(=O)Nc2cccc3ccccc23)cc1 | 7.31 µM (active) | 6.51 µM (active) | -10.5% | inactive |  |  |  |  |
| CN(C)CCOc1ccc(-c2nc(-c3ccc4c(c3)CC/C4=N\O)c(-c3ccncc3)[nH]2)cc1 | 7.42 µM (active) | 5.9 µM (active) |  | 28.2 µM (active) | 31.6 µM (active) |  |  |  |
| CN1C(=O)CC[C@H]1c1cccnc1 | inactive | inactive | 2.26% | inactive |  |  |  |  |
| O=C(/C=C/c1ccc(/C=C/C(=O)Nc2ccc(C3=NCCN3)cc2)cc1)Nc1ccc(C2=NCCN2)cc1 |  |  | -13% |  |  | 73.8% [at 4.97 µM] | 91.6% [at 4.97 µM] | -22% [at 3.81 µM] |
| C[C@@H]1N=C(N)NC(N(C)C)=N1 | inactive | inactive | -4.04% | inactive |  |  |  |  |
| Clc1ccc(-c2nc3sccn3c2/C=N/OCc2ccc(Cl)c(Cl)c2)cc1 | inactive | inactive | 3.29% | inactive |  |  |  |  |
| O=C1OC(CN2CCOCC2)CN1/N=C/c1ccc([N+](=O)[O-])o1 (stereo unspecified) | inactive | 8.41 µM (active) | -3.41% | 16.4 µM (active) |  |  |  |  |
| C=C1C[C@@]2(O)O[C@@]3(C[C@H]2C(C)C)[C@@H](C)CC[C@@H]13 | inactive | inactive | 6.19% | inactive |  |  |  |  |
| CCOc1cc(NC(C)=O)ccc1C(=O)OC | inactive | inactive | 1.95% | inactive |  |  |  |  |
| COC1CCC(N2C(=O)CNc3ncc(-c4ccc(C(C)(C)O)nc4)nc32)CC1 (stereo unspecified) | 5.25 µM (active) | 4.17 µM (active) |  | 15.8 µM (active) | 15.8 µM (active) |  |  |  |
| CCC1C(=O)OCC1Cc1cncn1C (stereo unspecified) | inactive | inactive | 6.41% | inactive |  |  |  |  |
| COc1cc2ncnc(Oc3cccc(NC(=O)Nc4cc(C(C)(C)C(F)(F)F)on4)c3)c2cc1OC | 0.164 µM (active) | 0.291 µM (active) | -26.2% | inactive |  |  |  |  |
| O=C(O)/C(S)=C/c1ccc(I)cc1 | inactive | inactive | 9.8% | inactive |  |  |  |  |
| CN1CCN(C2CCC(n3cc(-c4ccc(Oc5ccccc5)cc4)c4c(N)ncnc43)CC2)CC1 (stereo unspecified) | 0.0231 µM (active) | 58 nM (active) and 74.2 nM (active) |  | 7.08 µM (active) | 1.58 µM (active) |  |  |  |
| CC(=O)c1ccc(O)c(C(N)=O)c1 | inactive | inactive | 17.1% | inactive |  |  |  |  |
| C[C@@H](Oc1ccc2[nH]nc(/C=C/c3cnn(CCO)c3)c2c1)c1c(Cl)cncc1Cl | 0.0235 µM (active) | 0.0525 µM (active) |  | 5.01 µM (active) | 3.98 µM (active) |  |  |  |
